Experimental data: PubChem BioAssay (NCI)
This is part of a sample that, as a whole, favours compounds with a hit. Of some 79,000 tested, about 15% had one in any assay. Active and inactive are the calls of the source. Rule as the data show it: active = growth inhibition above about 70%; inactive = the rest.

Tests used:
[1] = NCI Yeast Anticancer Drug Screen. Data for the rad52 strain (AID 147);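 also: 0% = growth of vehicle-treated control cultures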; conditions: S. cerevisiae rad52 mutant growth inhibition, hits give high values
In short: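 Inhibition of yeast growth, referenced to vehicle controls, was the measured output for a strain with defective DNA damage repair.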

[2] = NCI Yeast Anticancer Drug Screen. Data for the wt1 strain (AID 149);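 also: 0% = growth of vehicle-treated wt1 cultures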; conditions: S. cerevisiae wt1 strain (SPY 50644) growth inhibition, hits give high values
In short: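 Yeast wt1 strain exposed to compounds; growth inhibition measured relative to vehicle-treated controls.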

[3] = NCI Yeast Anticancer Drug Screen. Data for the rad50EPP+ strain (AID 151);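 also: 0% = growth of vehicle-treated control cultures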; conditions: S. cerevisiae rad50 mutant strain, hits give high values
In short: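 Genetically defined yeast (rad50EPP+, DNA damage repair alteration) is grown with compound, and inhibition of growth is expressed relative to vehicle-treated controls.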

[4] = NCI Yeast Anticancer Drug Screen. Data for the rad50 strain (AID 155);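 also: 0% = growth of vehicle-only cultures of the same strain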; conditions: S. cerevisiae rad50 strain growth inhibition, hits give high values
In short: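 Yeast carrying a defined DNA repair defect were exposed to test compounds, and growth was compared with vehicle-treated controls to give percent inhibition.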

[5] = NCI Yeast Anticancer Drug Screen. Data for the mec2-1 strain (AID 157); conditions: S. cerevisiae mec2-1 strain, hits give high values
In short: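 Each compound was tested on mec2-1 yeast, a strain altered in DNA damage repair or cell cycle control. Growth inhibition is reported relative to vehicle.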

[6] = NCI Yeast Anticancer Drug Screen. Data for the rad14 strain (AID 159);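 also: 0% = growth of vehicle-treated control cultures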; conditions: S. cerevisiae rad14 strain growth inhibition, hits give high values
In short: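 Yeast cells carrying a defined DNA-repair defect were exposed to compounds, and growth inhibition was calculated relative to vehicle-treated control cultures.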

[7] = NCI Yeast Anticancer Drug Screen. Data for the sgs1 mgt1 strain (AID 161);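 also: 0% = growth of cultures given vehicle only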; conditions: S. cerevisiae sgs1 mgt1 strain, hits give high values
In short: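 Genetically altered yeast, compound exposure, growth inhibition relative to vehicle.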

[8] = NCI Yeast Anticancer Drug Screen. Data for the CLN2oe strain (AID 163);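 also: 0% = growth of vehicle-only control cultures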; conditions: S. cerevisiae CLN2oe strain, hits give high values
In short: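 First, the altered yeast strain was treated with each compound; second, its growth was measured; finally, inhibition was derived by comparison with vehicle controls.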

[9] = NCI Yeast Anticancer Drug Screen. Data for the cln2 rad14 strain (AID 165);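 also: 0% = growth equal to vehicle treated cultures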; conditions: S. cerevisiae cln2 rad14 strain, hits give high values
In short: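 Test compounds were added to cln2 rad14 yeast cultures; inhibition of growth was then determined by comparison with vehicle treatment.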

[10] = NCI Yeast Anticancer Drug Screen. Data for the bub3 strain (AID 167); conditions: S. cerevisiae bub3 mutant strain, hits give high values
In short: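 Compounds were applied to a genetically altered yeast strain carrying a cell-cycle control defect. Growth inhibition was scored against vehicle-treated controls.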

[11] = NCI Yeast Anticancer Drug Screen. Data for the wt2 strain (AID 169);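 also: 0% = growth of vehicle-treated yeast cultures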; conditions: S. cerevisiae wt2 strain growth inhibition, hits give high values
In short: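 The panel's yeast strains carry defined changes in DNA repair or cell cycle genes. Each strain is grown with compound, and growth loss is scored relative to vehicle.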

[12] = NCI Yeast Anticancer Drug Screen. Data for the mlh1 strain (AID 171);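 also: 0% = growth of vehicle-treated control cultures of the same strain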; conditions: S. cerevisiae mlh1 strain growth inhibition, hits give high values
In short: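 Inhibition values reflect reduced yeast growth in the presence of compound, referenced to vehicle controls, using a strain chosen for its alteration in DNA repair or cell cycle control.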

[13] = NCI Yeast Anticancer Drug Screen. Data for the sgs1 strain (AID 173);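 also: 0% = growth of vehicle-only control cultures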; conditions: S. cerevisiae sgs1 mutant, hits give high values
In short: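 Vehicle-treated cultures served as reference for growth inhibition of a yeast strain altered in DNA damage repair or cell cycle control after compound exposure.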

[14] = NCI Yeast Anticancer Drug Screen. Data for the mlh1 rad18 strain (AID 175); conditions: S. cerevisiae mlh1 rad18 strain growth inhibition, hits give high values
In short: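 Inhibition values reflect reduced growth of mutant yeast versus vehicle-treated controls following compound exposure; the mutations affect DNA damage repair.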

[15] = NCI Yeast Anticancer Drug Screen. Data for the rad18 strain (AID 177); conditions: S. cerevisiae rad18 mutant growth inhibition, hits give high values
In short: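 Steps: expose repair-mutant yeast to compound; measure growth; express as inhibition relative to vehicle control.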

[16] = at 5.0 µM (retest, dose inferred, filed as 0.5)
[17] = at 50.0 µM (retest, dose inferred, filed as 5.0)

Measured: growth inhibition

CN(C)c1ccc(N=Nc2ccccn2)cc1
inactive: [1]; at 1.2 µM -15% | [1]; at 3.7 µM -12% | [1]; at 11.0 µM 15% | [2]; at 1.2 µM -21% | [2]; at 3.7 µM 31% | [2]; at 11.0 µM 29% | [3]; at 1.2 µM -88% | [3]; at 3.7 µM -118% | [3]; at 11.0 µM -85% | [3]; at 33.0 µM 66% | [4]; at 1.2 µM -29% | [4]; at 3.7 µM -18% | [4]; at 11.0 µM 26% | [5]; at 1.2 µM -10% | [5]; at 3.7 µM 20% | [5]; at 11.0 µM 14% | [5]; at 33.0 µM 66% | [6]; at 1.2 µM 12% | [6]; at 3.7 µM 1% | [6]; at 11.0 µM 62% | [7]; [16] -1% | [8]; at 1.2 µM 1% | [8]; at 3.7 µM -17% | [8]; at 11.0 µM 17% | [9]; [16] 41% | [10]; at 1.2 µM -3% | [10]; at 3.7 µM 15% | [10]; [16] 40% | [10]; at 11.0 µM 61% | [11]; at 1.2 µM -27% | [11]; at 3.7 µM -12% | [11]; at 11.0 µM 3% | [12]; at 1.2 µM 33% | [12]; at 3.7 µM 10% | [12]; at 11.0 µM 60% | [13]; at 1.2 µM -6% | [13]; at 3.7 µM 5% | [13]; at 11.0 µM 25% | [15]; at 1.2 µM -16% | [15]; at 3.7 µM -10% | [15]; at 11.0 µM -1%
active: [1]; at 33.0 µM 89% | [1]; at 100.0 µM 94% | [2]; at 33.0 µM 87% | [2]; at 100.0 µM 94% | [3]; at 100.0 µM 85% | [4]; [16] 100% | [4]; at 33.0 µM 94% | [4]; [17] 100% | [4]; at 50.0 µM 81.6% | [4]; at 100.0 µM 96% | [5]; [16] 100% | [5]; [17] 100% | [5]; at 50.0 µM 82.9% | [5]; at 100.0 µM 96% | [6]; at 33.0 µM 95% | [6]; at 100.0 µM 97% | [7]; [17] 98% | [7]; at 50.0 µM 85.6% | [8]; at 33.0 µM 77% | [8]; at 100.0 µM 88% | [9]; [17] 97% | [9]; at 50.0 µM 75.2% | [10]; at 33.0 µM 95% | [10]; [17] 97% | [10]; at 50.0 µM 87.1% | [10]; at 100.0 µM 96% | [11]; at 33.0 µM 86% | [11]; at 100.0 µM 94% | [12]; at 33.0 µM 93% | [12]; at 100.0 µM 96% | [13]; at 33.0 µM 88% | [13]; at 100.0 µM 94% | [14]; [16] 100% | [14]; [17] 100% | [14]; at 50.0 µM 83.2% | [15]; at 33.0 µM 83% | [15]; at 100.0 µM 91%
